Screens: PubChem, National Center for Advancing Translational Sciences (NCATS)
HPGD inh = qHTS Assay for Inhibitors of HPGD (15-Hydroxyprostaglandin Dehydrogenase); Potency, µM, for inactives: at the top dose activity change, negative = inhibition, most hits filed as inhibitors; 4.3% of 150,000 active; AID 894, 2007; purified HPGD, NADH fluorescence kinetic, PGE2 substrate; 15-hydroxyprostaglandin dehydrogenase [NAD(+)] (Homo sapiens), P15428; further: potency means the concentration at half of the fitted maximal effect
Target sequence (P15428 whole entry, looked up): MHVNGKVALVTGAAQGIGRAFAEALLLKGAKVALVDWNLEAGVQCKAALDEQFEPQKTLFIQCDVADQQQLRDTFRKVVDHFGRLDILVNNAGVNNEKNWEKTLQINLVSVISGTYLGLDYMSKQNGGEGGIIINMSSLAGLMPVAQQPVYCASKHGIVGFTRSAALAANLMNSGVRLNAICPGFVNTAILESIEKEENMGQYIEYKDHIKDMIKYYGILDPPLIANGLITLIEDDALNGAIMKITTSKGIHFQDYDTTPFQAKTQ
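NADH formation kinetics: reaction with 30 uM PGE2 and 1 mM NAD+ (final), 20 nM enzyme, Tris-HCl pH 8 with Tween 20, after 15 min compound preincubation at room temperature. Fluorescence change, last versus first of five reads.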
PNC assembly inh = High Content Assay for Compounds that inhibit the Assembly of the Perinucleolar Compartment; PC3M PTB-GFP, PNC prevalence imaging, 16 h; stronger effect = lower value; 3.1% of 140,000 active; AID 2417, 2010; activity change (PNC), negative = inhibition, % at 10 µM;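 active means readout at or below -70, meaning at least 70% loss of cells showing the perinucleolar compartment, a nuclear body marking cancer cells; inconclusive means readout between -30 and a set limit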;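 further: plate controls were DMSO wells for no effect and camptothecin positive control wells for full effect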
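Compounds are pinned in duplicate onto adhered PC3M cells stably expressing GFP-tagged PTB and incubated 16 h at 37 C. Cells are then fixed, nuclei stained with Hoechst, and PNC-positive cells counted.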
ALDH1A1 inh = qHTS Assay for Inhibitors of Aldehyde Dehydrogenase 1 (ALDH1A1) | Aldehyde dehydrogenase 1A1 (Homo sapiens), P00352 | Purified ALDH1A1, NADH fluorescence, propionaldehyde substrate | Potency, µM (doses to about 75.3 µM), without a hit: top-dose activity, negative = inhibition, usual class: inhibitors | 7.3% of 220,000 active;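 further: potency means the concentration at half of the fitted maximal effect; plate controls were no enzyme wells and a reference inhibitor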
The depositor's hits bear a star; ? = inconclusive; . = not tested or not shown; [ ] = dose if it differs, or a comment. Rows were chosen to be rich in hits. Some 11% of all compounds tested hit in one or more screens of this group. Unless noted, the call rests on the fitted dose curve; in most records, active means well fitted inhibition curve with a large enough effect (not every such curve was filed as active); inconclusive means small, poorly fitted or top-dose-only effect, or another doubt; inactive means no such curve, though single readings can be large or run the other way. Unless noted, on the % scale 0 is the no-effect control and ±100 the full control effect.

SMILES | HPGD inh | PNC assembly inh | ALDH1A1 inh
Cc1cc(C)nc(-n2cc(C(=O)c3cc(F)ccc3O)cn2)n1 | -13% | 73 | 10µM*
COC(=O)C1(C(=O)OC)C/C=C\C/C=C\c2ccccc2C1C[N+](=O)[O-] (stereo unspecified) | -2% | . | 9%
COc1cccc(NC(=O)C2CCN(S(C)(=O)=O)CC2)c1 | -4% | -5 | 18%
O=C(c1ccccc1)c1ccc(OCCCCN2CCCCC2)cc1 | 1% | -13 | ?
CC(NC(=O)/C(=C\c1cccc([N+](=O)[O-])c1)NC(=O)c1ccco1)C(=O)O (stereo unspecified) | 28µM* | 93 | 6.3µM*
Cc1nnc(SCc2ccccc2F)n1NCc1cccs1 | 32µM* | ? | -9%
N#Cc1c(Cl)c(Cl)c2nnc(-c3ccc(Br)cc3)n2c1Cl | 13µM* | 42 | ?
Cc1ccc(NC(=O)c2cn(CCC#N)nc2-c2cccs2)c([N+](=O)[O-])c1 | -23% | -112* | ?
CCOC(=O)c1cccc(NC(=O)CSc2nc3ccccc3c(=O)n2CC)c1 | -8% | -94* | 9%
O=C(CC1CCCCC1)NCC1CCCO1 (stereo unspecified) | 14µM* | 1 | -3%
Cc1cc(C)n2c(SCCN3C(=O)c4ccccc4C3=O)nnc2n1 | -7% | 1 | -9%
COc1cc2c(cc1/C=C1/NC(=O)N(CC(=O)Nc3ccccc3)C1=O)OCO2 | . | . | 10%
O=C(O)c1c(-c2nccc3ccccc23)[nH]c(-c2ccccc2)c1S(=O)(=O)O | -12% | . | ?
S=C1NCN2CCN(CC2)CNC(=S)C(=S)NCN2CCN(CC2)CNC1=S | -18% | . | ?
O=C1C(NS(=O)(=O)c2cccs2)=C(N2CCN(c3cccc(C(F)(F)F)c3)CC2)C(=O)c2ccccc21 | -25% | ? | ?
Cc1cc(N2CCCCC2)n2nc(C)c(-c3ccccc3)c2n1 | . | -82* | -9%
CSC1(SC2=NCCN2)SC2(NCCN2)S1 | -8% | . | 0.089µM*
COC(=O)C1=C(C(=O)OC)[C@@H]2Nc3ccccc3[C@@]23C[C@@H](C(=O)OC)N(S(=O)(=O)c2ccc(OC)cc2)C3=N1 | -5% | . | -5%[13.5 µM]
Cn1ccnc1Sc1ccc(/C=N/NC(=O)c2ccccc2O)cc1[N+](=O)[O-] | -7% | ? | ?
COCCNC(=O)C1CC(c2cccc([N+](=O)[O-])c2)=NO1 (stereo unspecified) | -18% | -20 | 6%
COc1ccc(OC)c(C2C3=C(CC(C)(C)CC3=O)Nc3nnnn32)c1 (stereo unspecified) | -13% | ? | 10%
O=C(CNS(=O)(=O)c1ccc(F)cc1)N1CCCCCC1 | . | . | -14%
O=C1CC(c2ccco2)CC(O)=C1C=Nc1cc(Cl)ccc1Cl (stereo unspecified) | -19% | -24 | ?
CCOC(=O)C1C(=O)NC(SCC(=O)Nc2nccs2)=C(C#N)C1c1ccccc1OCC (stereo unspecified) | 13µM* | 201 | 6.3µM*
